“And” between values parts separate entries of the source, which are not always exact repeats. Identical values can stand only once. Results filed as inconclusive are left out. Unmarked numbers belong to inactive results. Calls come from the whole dose curve; as a rule, active = well fitted cell-killing curve with a large enough effect; inconclusive = small, poorly fitted or top-dose-only effect, or effect the other way; inactive = flat fitted curve, though single readings scatter.
% is set by controls: 0 for no effect and ±100 for the full control effect.

A short description of the assay: qHTS assay for cell viability of HEK293 cells (AID 743288). Note: nearly all actives have a fitted effect of over 50% in size. The conditions noted are these: ATP luminescence (CellTiter-Glo), 18 h, stronger effect = lower value. The source says: National Center for Advancing Translational Sciences [NCATS]
NIH Chemical Genomics Center [NCGC]
U.S. Environmental Protection Agency [EPA]
National Institutes of Environmental Health Sciences [NIEHS]
National Toxicology Program [NTP]
U.S. Food and Drug Administration [FDA]
The CellTiter-Glo Luminescent Cell Viability Assay (Promega, Madison, WI) is a homogeneous method to determine the number of viable cells in culture based on quantitation of the ATP present, which signals the presence of metabolically active cells. This cell viability assay was used to screen environmental chemicals in the Hek293 cell line.
Tox21 Assay Protocol Summary:
Cell viability after compound treatment was measured using a luciferase-coupled ATP quantitation assay (CellTiter-Glo viability assay, Promega, Madison, WI) in parental HEK293 cells. Total intracellular ATP content corresponds to the number of metabolically competent cells after compound treatment. The cells were dispensed at 2,000 cells/5 uL/well in 1,536-well white/solid bottom assay plates using a Flying Reagent Dispenser (Aurora Discovery, San Diego, CA). The cells were incubated a minimum of 5 h at 37 C, followed by the addition of 23 nL of compounds dissolved in DMSO, positive controls or DMSO only using a pintool work station (Kalypsys, San Diego, CA). The assay plates were incubated for 18 h at 37 C, followed by the addition of 5 uL/well of CellTiter-Glo reagent. After 30 min incubation at room temperature, the luminescence intensity of the plates was measured using a ViewLux plate reader (PerkinElmer, Shelton, CT).
For the compound `Nc1nc(N)nc(NC2CC2)n1`, the max response is -3.61%.

With `O=C1c2ccccc2C(=O)c2ccccc21`, the max response was -16.3%.

Consider `[N-]=[N+]=CC(=O)OC[C@H](N)C(=O)O`, for which the max response was 0.519%.

Consider `Nc1ccccc1`, for which the max response is -4.37%.

Regarding `CCOP(=S)(OCC)Oc1ccc2c(C)c(Cl)c(=O)oc2c1`, the max response was -5.48%.

`O=C(O)CCCc1ccc(N(CCCl)CCCl)cc1`: the max response is -9.24% and -11.4%.

Regarding `COC(=O)C(c1ccccc1)C1CCCCN1` (centres undefined), the max response is -2.58% and -3.35%.

For the compound `Oc1ccc(Cl)cc1`, the max response was -5.89%.

On to `COc1cc(OC)c(OC)cc1C=O`, for which the max response is -1.47%.

For `CC1(C)C(C=C(Cl)Cl)C1C(=O)OC(C#N)c1cccc(Oc2ccccc2)c1` (centres undefined), the max response was -3.3%.

On to `CCC(C)(C)c1ccc(O)cc1`, for which the max response is 6.76% and -11.5%.

Turning to `O=P1(N(CCCl)CCCl)NCCCO1` (centres undefined), the max response was -14.2% and 0.164%.

In the case of `CCOC(=O)CC(SP(=S)(OC)OC)C(=O)OCC` (centres undefined), the max response is -11.8% and -13% and -16.1%.

With `C[C@]12CCC(=O)C=C1CC[C@@H]1[C@@H]2CC[C@]2(C)C(=O)CC[C@@H]12`, the max response is -2.66%.

With `CC(C)(C)c1ccc(O)cc1`, the max response was 3.38%.

For `C[C@]1(O)CC[C@H]2[C@@H]3CCC4=CC(=O)CC[C@]4(C)[C@@]3(F)[C@@H](O)C[C@@]21C`, the max response was -0.591%.

For `Nc1ccc([As](=O)(O)O)cc1`, the max response was -4.94%.

With `CN1C[C@H](C(=O)N[C@]2(C)O[C@@]3(O)[C@@H]4CCCN4C(=O)[C@H](Cc4ccccc4)N3C2=O)C=C2c3cccc4[nH]cc(c34)C[C@H]21`, the max response was -13.1% and -12.3%.

Regarding `Nc1ccccc1C(=O)O`, the max response is 2.79%.

With `COP(=S)(OC)Oc1ccc(SC)c(C)c1`, the max response is 2.92% and -23.3%.

Regarding `C[C@]12CCC(=O)C=C1CC[C@@H]1[C@@H]2CC[C@@]2(C)[C@H]1CC[C@]2(C)O`, the max response was -18%.

As to `COP(=S)(OC)Oc1cc(Cl)c(Cl)cc1Cl`, the max response is -11.5%.

Regarding `CC(C)NC(C)C`, the max response is 4.29%.

Consider `CC(C)c1cccc(C(C)C)c1O`, for which the max response is -1.26%.

As for `O=C1c2ccccc2C(=O)C1C(=O)C(c1ccccc1)c1ccccc1`, the max response is -28.7%.

In the case of `CCCC(C)(COC(N)=O)COC(N)=O`, the max response is 2.5% and 7.62%.

On to `NCCc1ccc(O)cc1`, for which the max response was -6.56%.

Turning to `COP(=S)(OC)SCN1C(=O)c2ccccc2C1=O`, the max response was -19.3%.

For the compound `Clc1ccc(C(c2ccc(Cl)cc2)C(Cl)(Cl)Cl)cc1`, the max response is -17.1%.

Source of the values: PubChem BioAssay (NCATS).
